Laboratory results published in PubChem BioAssay AID652042 (Broad Institute, 2013).
About 350 (32%) of roughly 1,100 compounds were called active. How the calls were made is not given here. These entries were drawn from the full list. Entries with a potency or affinity are not part of this list.

assay: viability loss in CEM21 cells – cell-based, CellTiter-Glo luminescence, cherry-picked, cytotoxicity control for viral fusion inhibitor project, dose response (AID 652042); settings: CellTiter-Glo ATP luminescence, 24 h; series mostly up to 35 µM

SMILES | activity change, negative = cytotoxicity
CCc1nc2ccc(C(=O)N3CCN(C(=O)c4ccco4)CC3)cn2c1N(C)Cc1ccc(OC)cc1 | inactive
C[C@@]12C(=O)N(Cc3ccccc3)CC(=O)N1[C@H]1c3ccccc3OC[C@@H]1[C@@H]2c1ccccc1 | inactive
O=S1(=O)c2c(cccc2N2CCCCC2)O[C@H](COCc2ccccc2)CN1C1CC1 | inactive
Cc1oc(-c2ccc(Cl)cc2)nc1CN1CCCC(C(=O)NCc2cccnc2)C1 (stereo not drawn) | inactive
COc1ccc(CCNC(=O)C2CCCN(Cc3nc(-c4cccc(Cl)c4)oc3C)C2)cc1OC (stereo not drawn) | inactive
Nc1cc(-c2ccccc2)nn1S(=O)(=O)c1ccc(F)cc1 | inactive
c1cnc2ccc(C(c3nnnn3C3CCCCC3)N3CCCCC3)cc2c1 (stereo not drawn) | inactive
C=CCNc1ncnc2ccc(Br)cc12 | inactive
c1ccc(CNc2ncnc3ccccc23)cc1 | inactive
CCN(C[C@H]1N[C@@](C)(C(=O)OC)[C@H]2C(=O)N(Cc3ccccc3)C(=O)[C@@H]12)S(=O)(=O)c1ccc(C(C)(C)C)cc1 | inactive
CC1(Cc2ccc(Cl)cc2)C(=O)Nc2ccc(-c3cccnc3)cc21 (stereo not drawn) | inactive
O=C(CNc1ccc(F)cc1)c1ccccc1 | inactive
COc1cccc(Cl)c1NC(=O)N1CCc2c([nH]c3ccccc23)C1C(F)(F)F (stereo not drawn) | inactive
O=C(CCCCn1c(=O)[nH]c2ccccc2c1=O)N1CCN(c2cccc(C(F)(F)F)c2)CC1 | inactive
COc1ccc(N2CCN(C(=O)C3CCC(Cn4c(=S)[nH]c5ccccc5c4=O)CC3)CC2)cc1 (stereo not drawn) | inactive
CC(C)CCSc1nc(N)c(C#N)cc1C#N | inactive
COC(=O)C1(C(=O)OC)C[C@H](c2ccc(OC)cc2)N(Cc2ccccc2OC)[C@@H]1c1cccs1 | inactive
COc1ccc(CNc2ncnc3ccccc23)cc1 | inactive
CC(C)(C)c1ccc(C(=O)Nc2ccc(CC(=O)O)cc2)o1 | inactive
Cc1nn(C)c(C)c1CN(C)S(=O)(=O)c1ccc2ccccc2c1 | inactive
CS(=O)(=O)N(Cc1ccc(Cl)cc1)c1ccc(C(=O)NCCC2=CCCCC2)cc1 | inactive
Cc1ccc2c(c1)c1c3n2CCN(CC(N)=O)C3CCC1 (stereo not drawn) | inactive

SMILES | activity change, negative = cytotoxicity
CO[C@H]1CN(C)C(=O)c2cc(NS(=O)(=O)c3ccc(Cl)cc3)ccc2OC[C@@H](C)N(C)C[C@@H]1C | inactive
Cc1cc2ncn(S(=O)(=O)N3CCCCC3)c2cc1C | inactive
CC(=O)Nc1sc2c(c1C(c1ccc(F)cc1)N1CCOCC1)CCCC2 (stereo not drawn) | inactive
CC(C)(C)c1ccc(C(=O)N2CCCCCC2=O)cc1 | inactive
CN(C[C@@H](CC1CCCCC1)N(C[C@H](Cc1ccccc1)N(CCc1ccccc1)N=O)N=O)N=O | inactive
CC[C@]1(C(=O)OC)[C@H]2C(=O)N(Cc3ccccc3)C(=O)[C@H]2[C@H]2CN=C(SCC3CC3)N21 | inactive
CO[C@@H]1CN(C)C(=O)c2ccc(NC(C)=O)cc2OC[C@@H](C)N(Cc2cncnc2)C[C@@H]1C | inactive
COc1ccc(-c2cn3c(C)c(C(=O)Nc4cccc(NC(C)=O)c4)sc3n2)cc1 | inactive
O=C(N/N=C/c1ccc(-n2ccnc2)cc1)c1cccs1 | inactive
Cc1ccc(-n2nnnc2-c2cnn(-c3ccc(F)cc3)c2C(F)(F)F)cc1 | inactive
CCc1ccc([C@H]2[C@@H]3C(=O)C[C@@H]4C(=O)N(C5CCCCC5)C(=O)[C@@H]4[C@@H]3CN2S(=O)(=O)c2ccc(C)cc2)cc1 | inactive
COc1ccc(OC2C(=O)N(Cc3ccc4c(c3)OCO4)C2c2cccs2)cc1 (stereo not drawn) | inactive
COC(=O)[C@H](Cc1ccccc1)NC(=O)Cn1cnc(C(=O)Nc2ccc(C)c(C)c2)n1 | inactive
O=S(=O)(c1ccccc1Cl)N1CCCC1c1nc(-c2ccc(Cl)cc2)no1 (stereo not drawn) | inactive
CCNC(=O)C[C@@H]1CC[C@@H]2[C@H](COC[C@@H](O)CN2C(=O)c2ccccn2)O1 | inactive
COC(=O)C1(C(=O)OC)C[C@H](c2ccccc2)N(Cc2ccccc2OC)[C@@H]1c1ccccc1 | inactive
COc1ccc(CCNc2oc(-c3cccc4ccccc34)nc2P(=O)(OC)OC)cc1OC | inactive
COc1ccc(S(=O)(=O)Nc2ccc3c(c2)CC(=O)N([C@H](C)CO)C[C@H](C)[C@H](CN(C)S(=O)(=O)c2cccs2)O3)cc1 | inactive
CC(C)CNS(=O)(=O)c1ccc(CCC(=O)N2CCN(Cc3ccc4c(c3)OCO4)CC2)cc1 | inactive
CN1C(=O)C2(c3ccccc31)N(C)CC(c1ccccc1)C21SC(=S)N(Cc2ccco2)C1=O (stereo not drawn) | inactive
C[C@@]12C(=O)N(Cc3ccco3)CC(=O)N1[C@H]1c3ccccc3OC[C@@H]1[C@@H]2c1ccccc1 | inactive
O=C(NCCCN1CCc2ccccc2C1)Nc1ccc(Cl)cc1 | inactive

SMILES | activity change, negative = cytotoxicity
CCCCn1c(N)c(N(CC(C)C)C(=O)c2ccc(S(=O)(=O)N(CC)c3ccccc3)cc2)c(=O)[nH]c1=O | inactive
NC(=O)c1sc2nccc(Nc3ccccc3)c2c1N | inactive
CCc1nc2ccc(C(=O)NCCN3CCNC3=O)cn2c1N(CC)Cc1cccc(Br)c1 | inactive
Cc1ccccc1OCC(=O)Nc1cccc(C(=O)O)c1 | inactive
O=C(Nc1ccc(F)cc1)C1CCCN1S(=O)(=O)c1ccc(Br)cc1 (stereo not drawn) | inactive
CC(=O)c1c(C)[nH]c(C(=O)OCC(=O)Nc2c(C)cccc2C)c1C | inactive
Cc1ccc(-c2nnc(N3CCN(C(=O)COc4ccccc4)CC3)c3ccccc23)cc1 | inactive
Cc1cc(Cl)ccc1OCC(=O)NNC(=O)C1CSC2(C)CCC(=O)N12 (stereo not drawn) | inactive
O=C(Cc1ccc(S(=O)(=O)N2CCOCC2)s1)N1CCN(S(=O)(=O)c2ccc(Cl)cc2)CC1 | inactive
CC(NC(=O)c1cc(S(=O)(=O)N(C)C)ccc1N1CCCC1)C1CC2CCC1C2 (stereo not drawn) | inactive
O=C(CCc1ccc(S(=O)(=O)N2CCOCC2)cc1)Nc1nc(COc2ccccc2)cs1 | inactive
COCCCn1c(-c2ccc(S(=O)(=O)N3CCOCC3)cc2)csc1=Nc1ccccc1 | inactive
O=C(CN1C(=O)c2ccccc2S1(=O)=O)N1CCc2ccccc21 | inactive
Clc1ccc(-c2noc(CSc3nnc(-c4ccncc4)n3-c3ccccc3)n2)cc1 | inactive
Cc1cccc(C)c1NC(=O)N1CCN(c2nc3ccccc3s2)CC1 | inactive
COc1ccc(-c2nnn(CC(=O)N(Cc3cccs3)C(C)C(=O)NC3CCCC3)n2)cc1OC (stereo not drawn) | inactive
O=C(NC1CCCCC1)C(c1cccs1)N(Cc1cccs1)C(=O)c1ccco1 (stereo not drawn) | inactive
c1ccc2c(c1)OCC(CNc1ncnc3nc[nH]c13)O2 (stereo not drawn) | inactive
COc1ccc(CNC(=O)N(C)C[C@H]2OCc3ccccc3-c3ccccc3C(=O)N([C@H](C)CO)C[C@@H]2C)cc1 | inactive
C[C@H]1CN([C@@H](C)CO)C(=O)c2ccccc2-c2ccccc2CO[C@@H]1CN(C)C(=O)Nc1cccc(C(F)(F)F)c1 | inactive
C[C@H]1CN([C@@H](C)CO)C(=O)c2c(c3ccccc3n2C)-c2ccccc2CO[C@H]1CN(C)C(=O)Cc1ccccc1 | inactive
C[C@H](C(=O)N(C)C[C@@H]1OCc2ccccc2-c2ccccc2C(=O)N([C@@H](C)CO)C[C@H]1C)c1ccccc1 | inactive

SMILES | activity change, negative = cytotoxicity
C[C@H](C(=O)N(C)C[C@@H]1OCc2ccccc2-c2ccccc2C(=O)N([C@@H](C)CO)C[C@@H]1C)c1ccccc1 | inactive
C[C@H](CO)N1C[C@H](C)[C@@H](CN(C)C(=O)[C@H](Cc2ccccc2)N(C)C)OCc2ccccc2-c2c(n(C)c3ccccc23)C1=O | inactive
CO[C@H](C(=O)N(C)C[C@@H]1OCc2ccccc2-c2c(n(C)c3ccccc23)C(=O)N([C@H](C)CO)C[C@@H]1C)c1ccccc1 | inactive
C[C@H]1CN([C@@H](C)CO)C(=O)c2c(c3ccccc3n2C)-c2ccccc2CO[C@H]1CN(C)C(=O)Nc1cccc(F)c1 | inactive
CC1(C)C2CCC1(C)C(OCCNCCOC(=O)Nc1ccccc1)C2 (stereo not drawn) | inactive
CCN1C(=O)[C@H]2[C@@H](c3ccc(C)cc3)N3C(=O)N(c4cccc(Br)c4)C(=O)[C@@]3(CC)[C@H]2C1=O | inactive
CCN1C(=O)[C@H]2[C@@H](c3ccc(C)cc3)N3C(=O)N(c4cccc(Br)c4)C(=O)[C@@]3(CC(C)C)[C@H]2C1=O | inactive
C[C@H](CO)N1C[C@H](C)[C@H](CN(C)S(=O)(=O)c2cccs2)Oc2ccc(NC(=O)Cc3cn(C)c4ccccc34)cc2CC1=O | inactive
CCC(C)(C)NC(=O)C(NS(=O)(=O)c1cccs1)c1ccccc1 (stereo not drawn) | inactive
CC(C)OCCCNc1ncnc2c1[nH]c1ccccc12 | inactive
CCOC(=O)/C=C1\Nc2ccccc2SC1=O | inactive
CCCCCn1c(C(C)NC(=O)CCC)nc2ccccc21 (stereo not drawn) | inactive
Cn1c(=O)n(-c2cccc(Cl)c2)c(=O)c2c3c(sc21)COC(C)(C)C3 | inactive
C=CCN([C@@H](CC(C)C)C(=O)OC)S(=O)(=O)N(CC=C)[C@@H](CC(C)C)C(=O)OC | inactive
CN1CCc2ccccc2Cc2[nH]c3ccccc3c2CC1 | inactive
Cc1sc2ncnc(N3CCN(S(=O)(=O)c4ccc(Br)cc4)CC3)c2c1C | inactive
Cc1ccc2nc(NC(=O)CCCC(=O)O)sc2c1 | inactive
CCc1cccc(NC(=O)C2CCN(S(=O)(=O)c3ccc4c(c3)CC(C)N4C(C)=O)CC2)c1 (stereo not drawn) | inactive
Cc1cccc(NC(=O)C2CCN(S(=O)(=O)c3ccc4c(c3)OCCCO4)CC2)n1 | inactive
Cc1ccc(Cn2nnnc2CN2CCC(c3nc4ccc(Cl)cc4[nH]3)CC2)cc1 | inactive
COc1ccc(CN2CCC(C)(Oc3ccc4c(c3)OCO4)C2)c2ccccc12 (stereo not drawn) | inactive
CCN(C[C@H]1N[C@@](CC)(C(=O)OC)[C@H]2C(=O)N(Cc3ccccc3)C(=O)[C@@H]12)C(=O)Nc1ccc(OC)cc1 | inactive
